# Source: PubChem BioAssay AID743193 (National Center for Advancing Translational Sciences (NCATS), 2013)
# Inconclusive results are not listed. The source made the active and inactive calls. Calls follow the shape of the dose curve; as a rule, active = well fitted curve in the direction sought with a large enough effect; inconclusive = small, poorly fitted or top-dose-only effect, or another doubt; inactive = no such curve, though single readings can be large or run the other way.
# Biological target: Glyceraldehyde-3-phosphate dehydrogenase (Oryctolagus cuniculus) (UniProt P46406)
# Assay: Extended Characterization of HPGD Inhibitors: Counterscreen Against rGAPDH
# Conditions: rabbit GAPDH/diaphorase coupled resazurin fluorescence; series mostly up to 57.1 µM
# Protocol: The central role of HPGD is to inactivate prostaglandins such as prostaglandin E2 (PGE2) or prostaglandin D2 (PGD2). These prostaglandins are involved in a number of processes, including inflammation, differentiation, and cellular signaling, which makes HPGD an important target for pharmacological intervention. The counterscreen for non-specific dehydrogenase activity was conducted using a rabbit glyceraldehyde-3-phosphate dehydrogenase (rGAPDH; Sigma Aldrich, St. Louis, MO) coupled assay system. In this assay, the rGAPDH-catalyzed conversion of NAD+ to NADH is coupled downstream to an additional enzyme, diaphorase (Sigma Aldrich, St. Louis, MO), which reduces the non-fluorescent molecule, resazurin, to a red fluorescent product, resorufin, in an NADH-dependent fashion. Thus, rGAPDH activity leads to an increase in fluorescence at 598 nm, and inhibitors of the reaction lead to a decrease in resorufin production and a subsequent decrease in fluorescence. The change in fluorescence between 0 and 30 minutes was measured, and data were normalized to control columns representing maximum signal (all components) and background (no rGAPDH). The buffer consisted of 100mM triethanolamine, pH 7.6, 5mM MgCl2 and 0.01% Tween-20, and the assay was run in black, solid-bottom, non-tissue culture-treated Greiner plates. NIH Chemical Genomics Center [NCGC] NIH Molecular Libraries Probe Centers Network [MLPCN] MLPCN Grant: MH084681 Assay Submitter (PI): Structural Genomics Consortium
# 3 uL of substrate buffer (final conc: 2 mM G3P, 1 mM NAD+, 0.1 mM resazurin, 0.1 mg/mL diaphorase) are added to the 1536-well plate before 23 nL of compound library is pinned into the well. Then, 1 uL of rGAPDH or 0x control (final conc: 2 nM and buffer only, resp.) are added and plate is immediate read for fluorescence on the ViewLux; ex 525, em 598, 1 second exposure, Bodipy Mirror), incubated for 30 at RT before a final read on the ViewLux with the same settings.
# Glyceraldehyde-3-phosphate dehydrogenase (Oryctolagus cuniculus), sequence (P46406 whole entry, looked up): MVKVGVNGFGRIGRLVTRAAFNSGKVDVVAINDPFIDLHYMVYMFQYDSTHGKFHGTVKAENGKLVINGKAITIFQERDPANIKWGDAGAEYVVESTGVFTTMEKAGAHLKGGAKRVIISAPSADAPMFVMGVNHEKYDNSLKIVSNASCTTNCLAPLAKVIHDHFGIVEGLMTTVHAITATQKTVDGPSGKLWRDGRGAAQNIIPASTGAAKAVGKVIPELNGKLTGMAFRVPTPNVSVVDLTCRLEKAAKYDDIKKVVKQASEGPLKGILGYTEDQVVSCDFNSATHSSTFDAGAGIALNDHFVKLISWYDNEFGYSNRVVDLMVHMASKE
row,Structure (SMILES),outcome
1,Cc1ccc(-n2c(C)cc(-c3nnc4n3CCCCC4)c2C)cc1,inactive
2,COc1ccc(-n2cnc3cc(C(=O)N4CCCCC4)ccc32)cc1,inactive
3,Cc1cc(-c2nnc3n2CCCCC3)c(C)n1-c1ccc(Cl)c(Cl)c1,inactive
4,O=C(c1ccc2c(c1)ncn2-c1cccc(Cl)c1)N1CCCCC1,inactive
5,O=C(c1ccc2c(c1)ncn2-c1cccc(C(F)(F)F)c1)N1CCCCC1,inactive
6,Cc1cc(-c2nnc3n2CCCCC3)c(C)n1-c1cccc(C(F)(F)F)c1,inactive
7,Cc1cccc(-n2cnc3cc(C(=O)N4CCCC(C(F)(F)F)C4)ccc32)c1 (centres undefined),inactive
8,Cc1cccc(-n2cnc3cc(C(=O)N4CCCC(C)(C)C4)ccc32)c1,inactive
9,Cc1cc(-c2nnc3n2CCCCC3)c(C)n1-c1cccc(Cl)c1,inactive
